# Assay results taken from PubChem BioAssay (EPA / NIEHS).
# Records with an inconclusive call do not appear. Activity calls are given as the source filed them. How the source made its calls, unless noted: active means hit-call score of the fitted dose curve at least 0.9, where 1 is the maximum; inactive means score below 0.9.
# Tests used:
# [1] = CCTE_Shafer_MEA_dev_correlation_coefficient_mean: CCTE's Neural Network Formation Assay for Mean Correlation Coefficient, Shafer Lab (AID 2284093)
# Procedure, shortened: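 Spontaneous activity recorded on days 5, 7, 9 and 12 post-plating; pairwise spike correlations are averaged across active electrodes and collapsed to an area-under-curve. Rat cortical cultures are dosed from plating through 12 days, with compound renewed at media changes.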
# [2] = TAMU_PeakParms_SingleDonor1434_Chronotropy: Texas A&M University (TAMU) 1.5-hr Human Induced Pluripotent Stem Cell (iPSC)-derived Cardiomyocytes Calcium (Ca+2) Flux Assay for Cardiotoxicity: Chronotropy (changes in peak frequency) (AID 2284217); conditions: actives raise or lower the signal
# Procedure, shortened: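 iPSC-derived cardiomyocytes (single donor 1434) dosed at 0.2, 1, 10 and 100 uM in 0.5% DMSO for 1.5 h at 37C; Ca2+ dye fluorescence gave average beat frequency. Zero-beat points removed; bidirectional fit versus DMSO, POD as EC05.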
# [3] = BSK_BT_PBMCCytotoxicity: PBMC Cytotoxicity Assessment in the BioMAP Diversity Plus: BT Assay (AID 2284225); conditions: primary human B cells with PBMC;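 further: PBMC viability measured by Alamar Blue dye reduction fluorescence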
# Procedure, shortened: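 Primary human co-culture of B cells and PBMC, pre-dosed 1 h then activated with SEB and TSST-1. Cytotoxicity is taken from Alamar Blue dye reduction, added for 6 h at the end of a 90 h incubation.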
# [4] = read-out: Secreted IgG (sIgG), gene 3500; test: BSK_BT_sIgG: BioMAP Diversity Plus: BT Assay for Secreted IgG (sIgG) Biomarker Activity (AID 2284226); conditions: primary human B cells with PBMC
# Procedure, shortened: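 Human B cell/PBMC co-culture; compound exposure 24 h; sIgG by ELISA; gain-of-signal fit vs DMSO baseline.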
# [5] = read-out: Interleukin 6 (IL6), IL6 (gene 3569); test: BSK_BT_xIL6: BioMAP Diversity Plus: BT Assay for Interleukin 6 (IL6) Biomarker Activity (AID 2284228); conditions: primary human B cells with PBMC
# Procedure, shortened: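 Chemical added to human B cell/PBMC co-culture → 24 h → supernatant IL-6 by Luminex xMAP → fit vs DMSO baseline, upward direction.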
# [6] = read-out: Vascular cell adhesion molecule 1 (VCAM1), VCAM1 (gene 7412); test: BSK_MyoF_VCAM1: BioMAP Diversity Plus: MyoF Assay for Vascular cell adhesion molecule 1 (VCAM1) Biomarker Activity (AID 2284231); conditions: primary human lung fibroblasts
# Procedure, shortened: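 Steps: fibroblasts from human lung exposed to compound; biomarker quantified by ELISA at 24 h; values analysed for upward change over the DMSO baseline.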
# [7] = TAMU_HCS_1.5hr_SingleDonor1434_Cytotoxicity: Cytotoxicity Assessment using High-content Screening (HCS) Fluorescent Imaging for the Texas A&M University (TAMU) 1.5-hr Human Induced Pluripotent Stem Cell (iPSC)-derived Cardiotoxicity Assay (AID 2284234; active means hit-call score of the fitted dose curve at least 0.9, where 1 is the maximum)
# Procedure, shortened: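 Nuclear counts from Hoechst 33342 imaging define cytotoxicity here, with EC10 (10% cell-count loss relative to DMSO) as point of departure. iPSC cardiomyocytes received 0.2-100 uM test chemical in 0.5% DMSO for 1.5 h at 37 C.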
smiles,measurement,setting,value
c1ccc2c(c1)c1cccc3ccc4cccc2c4c31,outcome,[1],inactive
same,AC50,[2],9.92 µM (active)
same,outcome,[3],inactive
same,AC50,[4],20 µM (active)
same,AC50,[5],2.63 µM (active)
same,outcome,[6],inactive
same,outcome,[7],inactive
O=C1CCCCCCCCCCCCCCO1,AC50,[3],36.8 µM (active)
same,AC50,[4],23.4 µM (active)
same,AC50,[5],30.4 µM (active)
same,AC50,[6],20 µM (active)
O=[N+]([O-])c1cc(C(F)(F)F)ccc1Cl,outcome,[3],inactive
same,outcome,[4],inactive
same,outcome,[5],inactive
same,outcome,[6],inactive
O=C(O)c1cn(C2CC2)c2cc(N3CCNCC3)c(F)cc2c1=O,outcome,[3],inactive
same,outcome,[4],inactive
same,outcome,[5],inactive
same,outcome,[6],inactive
Cc1ccc(Nc2ccc(O)c3c2C(=O)c2ccccc2C3=O)cc1,outcome,[3],inactive
same,outcome,[4],inactive
same,outcome,[5],inactive
same,outcome,[6],inactive
